# Bioassay records: PubChem BioAssay, National Center for Advancing Translational Sciences (NCATS)
# Shown are actives, neighbours in structure and some others; about 2.8% of the full set was active somewhere.
# KDM5B inhibitor: inhibitors of human KDM5B histone demethylase; KDM5B demethylase, FDH-coupled NADH fluorescence (FDH is formaldehyde dehydrogenase); Potency, µM (highest dose often 57.7 µM), actives largely listed as inhibitors; hit rate 2.6% among 220,000; AID 1347165; active = well fitted inhibition curve with a large enough effect; inconclusive = small, poorly fitted or top-dose-only effect; inactive = no such curve, though single readings can be large or run the other way; also: potency is read from the fitted curve at half-maximal effect; 0% is about no effect; nearly all actives have a fitted effect of over 70% in size
#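 Compound dilutions met 200 nM (final) KDM5BΔAP for 10 min at room temperature before substrate addition. The substrate mix held 12.5 µM H3K4me3 with cofactors 25 µM α-ketoglutarate and 50 µM Fe²⁺. NADH signal gain over 30 min defined activity.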
# IP6K1 inhibitor: blocks human inositol hexakisphosphate kinase 1. Q92551. IP6K1 kinase, ADP-Glo luminescence, 2 h; active compounds read low. activity change, % (series mostly up to about 58 µM). hit rate 0.81% among 140,000. AID 1645851; in the data active = activity change below about -25%; also: % is scaled to controls: 0 for no effect and ±100 for the full control effect
# Target sequence (Q92551 whole entry, looked up): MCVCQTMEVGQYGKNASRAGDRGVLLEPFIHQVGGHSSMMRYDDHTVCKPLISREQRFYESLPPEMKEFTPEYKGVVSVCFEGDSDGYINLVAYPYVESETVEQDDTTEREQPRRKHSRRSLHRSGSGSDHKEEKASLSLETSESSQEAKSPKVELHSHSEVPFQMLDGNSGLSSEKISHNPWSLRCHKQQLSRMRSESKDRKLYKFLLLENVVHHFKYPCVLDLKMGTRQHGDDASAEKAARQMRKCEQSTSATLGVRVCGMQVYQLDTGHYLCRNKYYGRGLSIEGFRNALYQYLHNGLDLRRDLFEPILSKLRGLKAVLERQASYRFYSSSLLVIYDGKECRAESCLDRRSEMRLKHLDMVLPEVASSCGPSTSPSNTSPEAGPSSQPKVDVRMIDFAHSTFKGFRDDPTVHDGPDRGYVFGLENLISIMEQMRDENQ
#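 ADP-Glo luminescence measures ADP made by human IP6K1 during a 2 h RT reaction with ATP/IP6 (mix at 1.3 mM/130 uM); top library doses 57.5 and 19.1 uM final.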
# The depositor's hits bear a star; i = inactive; ? = inconclusive; . = no result shown.
SMILES,KDM5B inhibitor,IP6K1 inhibitor
Cn1nnnc1-c1cccc(NS(=O)(=O)c2ccccc2)c1,i,.
CN(C(=O)Cc1c[nH]c2ccccc12)c1nc2ccccc2s1,i,.
Cc1ccsc1C(=O)NCC1Cn2cccc2CN1C (centres undefined),32µM*,-8
Cc1noc2c(NC(C)C)cc(-c3cccs3)nc12,i,-24
CC(=O)N1CCCC2(C1)CN(C)c1ccc(C(=O)NCC(C)C)cc12 (centres undefined),32µM*,5
CCOC(=O)[C@@H]1[C@@H](OC)C(=O)N(C)C12CCN(C(=O)c1cc(OC)c(OC)c(OC)c1)CC2,.,0
O=C(COc1ccc(F)cc1)N1CCC(N2C(=O)C3(CCCC3)C2c2ccccc2)CC1 (centres undefined),.,-17
CCn1ncc(C(=O)N[C@@H]2CN(c3ccccn3)C[C@H]2CN(C)C)c1C,32µM*,5
Cc1ccc(Cn2c(SCC(=O)NC(C)(C)C)nc3c(sc4ncccc43)c2=O)cc1,i,.
O=C(NC1CCN(Cc2ccc(-c3ccsc3)cc2)C1)c1ccccc1 (centres undefined),.,-15
O=C1c2cnc(-c3cc4ccccc4o3)nc2OCCN1Cc1ccccc1,i,-12
CN(C)c1ncc2c(n1)C(C)(C(=O)NCCCn1ccnc1)CCC2 (centres undefined),35µM*,-4
Cc1ccccc1-n1nc(C)c(CCC(=O)NCC2CC2)c1Oc1cccc(F)c1,i,1
Cc1cc(C)c(CNC(=O)c2nc(-c3cnn(C)c3)cc3c2ccn3C)c(=O)[nH]1,22µM*,4
O=C(Cc1c(F)cccc1Cl)NCC(=O)N1CCN(c2ccccn2)CC1,25µM*,6
CCS(=O)(=O)N1CCC(Nc2cccnc2)C1 (centres undefined),22µM*,7
COc1ccc2c(c1)CCN=C2C[C@H]1CN(C(=O)c2cccc(F)c2)CC[C@H]1CC(=O)O,?,10
Cc1nn(C(=O)COc2ccccc2)c(C)c1Sc1ccccc1,i,-4
COc1cc(NC(=O)Cn2c(N(C)Cc3ccccc3)nc(C)cc2=O)cc(OC)c1,?,-10
COc1ccc(-c2cc3c(cn2)CN(Cc2cccnc2)CCN3)cc1F,35µM*,-15
CN1CCC2(C1)CN(CC1CC1)c1ccc(C(=O)NC3CCC3)cc12 (centres undefined),35µM*,6
O=c1c(Cl)c(N2CCN(Cc3nc(-c4ccsc4)no3)CC2)cnn1-c1ccccc1,i,.
O=C(NCc1ccc(-c2ncon2)cc1)[C@H]1CCC[C@@H](O)C1,i,16
Cc1ccc([S+](=O)([O-])NC2CCN(c3ccc4nnc(-c5ccccc5)n4n3)CC2)cc1,.,2
O=C(NC1CCN(Cc2ccc(-c3ccsc3)cc2)C1)c1ccccc1Cl (centres undefined),.,-4
SMILES,KDM5B inhibitor,IP6K1 inhibitor
O=C(Cc1ccsc1)N1CCC(Nc2cccnc2)C1 (centres undefined),i,3
Cc1ccc(S(=O)(=O)Nc2nc3ccc(C)cc3nc2Nc2ccc3c(c2)OCO3)cc1,i,.
Cc1ccc2c(COC(=O)C3=NN(C)C(=O)CC3)cc(=O)oc2c1,i,.
C/C(=N/Nc1ccc(S(=O)(=O)Nc2ccc(Cl)cc2)cc1[N+](=O)[O-])c1ccco1,i,.
Cc1ncc2n1C(=O)N(C1CCN(Cc3ccncc3)CC1)C2,40µM*,7
CN1CCCC2(CCN(C(=O)c3cc(=O)[nH]c4ccc(F)cc34)C2)C1=O (centres undefined),25µM*,-14
CSc1ccc(CNC(=O)c2cc3c(N(C)Cc4ccccc4)nc(C)cn3n2)cc1,25µM*,-10
Cn1ncc2c(C(=O)NCc3ccc(F)cc3F)cc(-c3ccccc3F)nc21,.,1
O=C1NCCCCCCN(C(=O)c2cc3ccccc3[nH]2)[C@H]2CCC[C@@H]12,i,-5
O=[S+]1([O-])CCN(Cc2ccc(-c3cnc4c(OCc5ccccc5)nccn34)cc2)CC1,22µM*,8
COc1ccc(-c2nc(-c3c(C)noc3C)cc3cc(C(C)C)oc23)cn1,28µM*,-17
O=C1CN(Cc2cccc(Cl)c2)CCN1c1ccc(Cl)nn1,?,-20
COCCN[C@@H]1C[C@@H]2c3[nH]c4ccccc4c3C[C@@H](C(=O)OC)N2[C@H](c2ccc(C(C)C)cc2)C1,?,-12
CCc1noc(-c2cccn3c(CNC(=O)C4CCCCC4)nnc23)n1,?,7
O=C(NCCc1ccccc1)c1nc2cccnc2n(C2CC2)c1=O,.,23
CCNC(=O)N1CCc2nc(-c3ccccc3)[nH]c2C1,.,-2
Cn1ncc2c(C(=O)NCc3ccc4c(c3)OCO4)cc(-c3ccccc3F)nc21,.,-8
Cc1ccc(-c2ccc3nnc(CNC(=O)C4CC4)n3n2)cc1,14µM*,-2
COCc1ccc2c(c1)c(OC(C)(C)C(=O)NCCCN1CCCC1=O)nn2CCC(C)C,?,-6
OCCc1cnc2c(-c3nc(-c4cccnn4)no3)cnn2c1,25µM*,27
COCc1ccc2c(c1)c(OC(C)(C)C(=O)NC1CCOCC1)nn2Cc1cccnc1,i,5
COC[C@@H]1CN(c2ncccn2)C[C@H]1C(=O)NCC(F)(F)F,20µM*,0
COCCN1CCC2(C1)CN(C)c1ccc(C(=O)Nc3ccc(OC)cc3)cc12 (centres undefined),?,15
Cc1ccc(CNC(=O)N2CCCCCC2c2nc(-c3ccccc3)no2)cc1 (centres undefined),.,-10
COc1cccc(-c2ccnc(-c3nnc(C)n3Cc3ccccc3)c2)c1,35µM*,-6
SMILES,KDM5B inhibitor,IP6K1 inhibitor
Cc1nc(C)c(-c2csc(Nc3ccc(N(C)C)cc3)n2)s1,i,.
COc1ccc(-c2nc3c(c(=O)[nH]2)CCN(C(=O)Nc2ccc4c(c2)CCC4)C3)cc1,i,8
Cc1nn(-c2ccccc2)c2c1C(C1CC1)N(C1CCN(C(=O)NC3CCCC3)C1)C2=O (centres undefined),.,-4
Cc1nc2ncccn2c1C(=O)N1CCC(c2[nH]ncc2-c2ccccc2)CC1,28µM*,-3
O=C(CCc1ncc(-c2ccc(F)cc2)o1)NCc1cccc(Cl)c1,i,.
Oc1cccc(-c2cc3c(cn2)NCCN(Cc2ccccc2)C3)c1,?,-19
CCc1noc(-c2ccn3c(CNC(=O)C4CCC4)nnc3c2)n1,i,8
C=CCNc1nc(C(=O)OC(C)C(=O)Nc2ccc(F)cc2Cl)cs1 (centres undefined),i,.
O=C(NCc1ccc(F)cc1F)c1noc(-c2ccc3c(c2)OCO3)n1,?,-3
O=C(NCc1ccc(C(F)(F)F)cc1)c1nc2cccnc2n(CCc2ccccc2)c1=O,.,2
O=C(NCc1nnc2cc(-c3nc(C4CC4)no3)ccn12)c1ccc(F)c(Cl)c1,?,12
O=C(C1CCCN([S+](=O)([O-])c2cccs2)C1)N1CCC(N2Cc3cccn3C2=O)CC1 (centres undefined),.,-9
COc1cc(F)ccc1-c1ccc2c(n1)c(=O)ncn2CCC(F)(F)F,?,0
CC(C)c1noc(-c2cn(C3CCN(C(=O)c4cccc5[nH]ccc45)CC3)nn2)n1,28µM*,12
CCOC(=O)[C@@H]1CN(C(=O)C(C)C)[C@H]2c3ccc(OC)cc3O[C@@H]12,.,6
CN1CCC2(C1)CN(CC1CC1)c1ccc(C(=O)NC3COC3)cc12 (centres undefined),35µM*,-1
O=C1COc2ccc(-c3ccoc3)nc2CN1Cc1ccccc1,32µM*,5
